# Measured values published in PubChem BioAssay (EPA / NIEHS).
# Activity calls are given as the source filed them. Rule for the calls: active = hit-call score of the fitted dose curve at least 0.9, where 1 is the maximum; inactive = score below 0.9.
# Assay: BSK_BE3C_SRB: Viability Assessment in the BioMAP Diversity Plus: BE3C Assay (AID 2283028);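 for AC50: fitted both ways so AC50 may mark signal gain or loss versus DMSO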
# Conditions: primary human bronchial epithelial cells
# Experimental: BSK_BE3C is a cell-based, multiplexed-readout assay that uses bronchial epithelial cell, a human lung primary cell, with measurements taken at 24 hours after chemical dosing in a 96-well plate.BSK_BE3C_SRB is an assay component measured in the BSK_BE3C assay. It measures 0.1% sulforhodamine related to cell death using Sulforhodamine staining technology.Data from the assay component BSK_BE3C_SRB was analyzed into 1 assay endpoint. This assay endpoint, BSK_BE3C_SRB, was analyzed with bidirectional fitting relative to DMSO as the negative control and baseline of activity. Using a type of viability reporter, gain or loss-of-signal activity can be used to understand changes in the signaling. Furthermore, this assay endpoint can be referred to as a primary readout, because this assay has produced multiple assay endpoints where this one serves a signaling function. To generalize the intended target to other relatable targets, this assay endpoint is annotated to the cell morphology intended target family, where the subfamily is cell conformation.
# The levels of cell surface (or secreted, indicated by the prefix "s") biomarker endpoints were measured by ELISA. Overt cytotoxicity to cells in confluent adherent cultures (all systems other than the BT system) was assessed by measuring total protein levels using sulforhodamine B (SRB) staining in parallel cultures at the time of biomarker measurements, indicated as SRB endpoints. For proliferation assays for adherent cell types, individual cell types are cultured at sub-confluence and relative cell numbers quantified by SRB staining at time points optimized for each system (48 h: 3C and CASM3C systems; 72 h: BT and HDF3CGF systems; 96 h: SAg system). SRB was performed by staining cells with 0.1% SRB after fixation with 10% TCA and reading wells at 560 nm.Viability and proliferation of PBMC (T cells) was quantified by Alamar Blue reduction for the SAg and BT systems. For PBMC viability (referred to as PBMC Cytotoxicity within the assay endpoint names), cells were plated (75,000/well in a 96-well plate) and then chemical samples added for 1 h before addition of activators, SEB and TSST-1 (20 ng/mL final concentration each). Cells were incubated for 90 h. Then, Alamar Blue (20 uL/well) (Invitrogen, Cat DAL1100) was added for 6 h, and the plates were read with a fluorescence microplate reader at 546/580 nm (excitation/emission). For PBMC proliferation, cells were plated and activated as above but incubated for only 16 h prior to addition of Alamar Blue. Plates were read after 6 h.
Structure (SMILES),outcome,AC50
CCCCCCCCCCCC(=O)OC,inactive,
Cc1ccc(N(C)C)cc1,inactive,
COc1cc(C=O)ccc1O,inactive,
NC(=O)Cn1c(=O)cc(CCN2CCN(c3nccc4sccc34)CC2)c2ccc(F)cc21,inactive,
CNCc1cc(F)ccc1Oc1ccc(Cl)c(Cl)c1,inactive,
CCCCCCCCCCCCCCCCCC(=O)O,inactive,
CC=Cc1ccc(O)c(OC)c1,inactive,
CNC(=O)[C@H]1O[C@@H](n2cnc3c(NCc4cc(Cl)ccc4OCc4cc(C)no4)ncnc32)[C@H](O)[C@@H]1N,inactive,
CC(C)c1ccc(C(=O)N=C(N)N)cc1S(C)(=O)=O,inactive,
CCCc1cc(=O)[nH]c(=S)[nH]1,inactive,
O=C(O)CCCCC(=O)O,inactive,
CCCCC(CC)COC(=O)CC(C(=O)OCC(CC)CCCC)S(=O)(=O)O (stereo not given),,6.46 µM (active)
O=c1c(O)c(-c2ccc(O)c(O)c2)oc2cc(O)cc(O)c12,inactive,
CCNc1cccc(C)c1,inactive,
Cc1ccc2ncccc2c1,inactive,
Cc1oc(-c2ccccc2)nc1CCOc1cccc2c1ccn2CCC(=O)O,inactive,
CCCCCCCCCCC,inactive,
Cc1cccc([N+](=O)[O-])c1C,inactive,
Cc1ccc(C)c(O)c1C,inactive,
Nc1nc(N)c2nc(CNc3ccc(C(=O)N[C@@H](CCC(=O)O)C(=O)O)cc3)cnc2n1,inactive,

Structure (SMILES),outcome,AC50
CN1CCN(Cc2cc(-c3ccc4[nH]c(=O)oc4c3)co2)[C@@H](c2ccc(F)cc2)C1,inactive,
Cc1cccc(Nc2cc(Cl)nc(SCC(=O)O)n2)c1C,inactive,
OC[C@@H](O)[C@@H](O)[C@H](O)[C@H](O)CO,inactive,
C[Si]1(C)O[Si](C)(C)O[Si](C)(C)O[Si](C)(C)O1,inactive,
COc1ccc2c(c1)c(CC(=O)O)c(C)n2C(=O)c1ccc(Cl)cc1,inactive,
FC(F)(F)C(F)(F)C(F)(F)C(F)(F)C(F)(F)C(F)(F)CCI,inactive,
CCCCCCCC=O,inactive,
O=[N+]([O-])C(CO)(CO)CO,inactive,
Cc1ccc(Cl)cc1,inactive,
NCCO,inactive,
c1cc(-c2ccncc2)ccn1,inactive,
O=C(OCCCCCOC(=O)c1ccccc1)c1ccccc1,inactive,
CCCCCCCCCCCCCO,inactive,
CC(=O)OC/C=C(\C)CCC=C(C)C,inactive,
CCOC(=O)C(C)(C)Oc1ccc(Cl)cc1,inactive,
CCCCCCCCCCCCCCCC,inactive,
CCOC(=O)CCC(=O)OCC,inactive,
CC(=O)OCCOCCOCCOC(C)=O,inactive,
COc1cc(-c2nc(NC(=O)c3cc4cc(C)cc(C)c4n3CC(=O)O)sc2CCC2CCCCC2)c(OC)cc1Cl,,3.12 µM (active)
CCc1c(C(=O)NN2CCCCC2)nn(-c2ccc(Cl)cc2Cl)c1-c1ccc(Br)cc1,inactive,
